The nature of assay [1]: rapamycin-like changes in RPL19A-GFP expression – cell-based, S. cerevisiae, multiplex flow cytometry, primary screen (AID 1862; in the data active = percent of DMSO control GFP below about 86%;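 note: lower values mimic rapamycin by blocking the RPL19A rise seen in DMSO cells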). The following applies: S. cerevisiae RPL19A-GFP strain, flow cytometry fluorescence, 3 h; at 10 µM; stronger effect = lower value.
A short description of assay [2]: TOR pathway GLN3 branch reporter MEP2-GFP changes – S. cerevisiae, multiplex flow cytometry, primary screen (AID 1867;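 active = GFP response, as percent of the DMSO control, above the screen-wide mean plus 3 SD, about 139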;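 note: median GFP channel fluorescence of barcode-gated MEP2-GFP cells measured by flow cytometry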). The conditions noted are these: S. cerevisiae MEP2-GFP strain, 3 h, at 10 µM, stronger effect = higher value, 100% means same as DMSO wells. In general terms: A flow cytometer gives signals particle by particle.
A short description of assay [3]: TOR pathway RTG branch CIT2 reporter changes – S. cerevisiae, GFP fusion, multiplex flow cytometry, primary screen (AID 1870;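 active = percent response above a set limit, the screen-wide mean plus 3 SD, cut at about 130% in these data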;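 note: barcoded CIT2-GFP strain pooled with four other GFP strains with rapamycin as positive control; median GFP fluorescence per well over plate mean of DMSO wells so 100% = DMSO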). The conditions noted are these: S. cerevisiae CIT2-GFP expression, 3 h, at 10 µM, stronger effect = higher value.
Assay [4] in a line: TOR pathway LAP4-GFP level changes – S. cerevisiae, multiplex flow cytometry, primary screen (AID 1873;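 active = GFP signal, as percent of the solvent control, above the screen mean plus 3 SD, about 149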). The following applies: S. cerevisiae LAP4-GFP expression, 3 h, at 10 µM, stronger effect = higher value.
Assay [5] in a line: yeast AGP1-GFP level changes, GLN3 branch – cell-based, multiplex flow cytometry, S. cerevisiae, primary screen (AID 1887;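 active = GFP signal above the screen-wide mean plus 3 SD, that is over about 124.5% of the solvent control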;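 note: AGP1-GFP fusion strain of S. cerevisiae within a five-strain barcoded multiplex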). The following applies: 3 h, at 10 µM, stronger effect = higher value.
Assay [6] can be described thus: reduced mouse 2C T cell binding to pMHC/ICAM-1 vesicles – MLPCN validation set, flow cytometry, LFA-1/ICAM-1 modulator project, pilot screen (AID 2523;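 active = response below a set limit, under 55% cells CD8-positive and vesicle-bound, and CD8 cells' 90th-percentile brightness under 279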;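 for vesicle binding response: mean PE anti-B7-1 fluorescence of CD8+ cells relative to row control; 100% = QL9-loaded vesicles with DMSO vehicle in the same plate row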). The following applies: 2C mouse CD8+ T cells, at 7 µM, stronger effect = lower value; double positive events: measured here: CD8+/vesicle+ event percentage.
Assay [7] addresses Integrin beta-1 (Homo sapiens) + Integrin alpha-4 (Homo sapiens) (UniProt P13612+P05556). Nature of the assay: alpha4beta1 integrin LIBS antibody binding reduction – U937 cells, HUTS-21 mAb, flow cytometry, validation set, VLA-4 allosteric modulator project, pilot screen (AID 2674;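 active = inhibition above 50%, about 3 SD of the validation set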;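 note: antibody binding induced by the VLA-4 ligand LDV present at three times its Kd; 0% = LDV ligand with antibody and no compound and 100% = antibody without LDV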). The conditions noted are these: HUTS-21 LIBS mAb binding, at 6.7 µM, stronger effect = higher value, binding induced by LDV ligand.

A short description of assay [8]: calorie-restriction mimetic ROS inhibitors, yeast – validation compound set, pilot screen (AID 2706;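 active = superoxide response below 65% of plate, a cut near 3 SD across the whole screen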;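 note: yeast exposed to compound for one week at 30 degrees C before staining; 100% = mean of all compound wells on the same plate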). The following applies: S. cerevisiae aging, superoxide DHE fluorescence; at 10 µM; stronger effect = lower value.
Assay [9] deals with Beta-adrenergic receptor kinase 1 (Homo sapiens) (UniProt P25098). Nature of the assay: GRK2 binders displacing RNA aptamer, biochemical, validation, human GRK2, bead flow cytometry (AID 488806;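 active = aptamer binding inhibition above 30%, about 3 SD of noise from non-fluorescent compounds; inactive = inhibition at or below 30%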). The following applies: bead-bound GRK2, FAM-aptamer displacement, at 10 µM, stronger effect = higher value.
Chain of Beta-adrenergic receptor kinase 1 (Homo sapiens) (P25098 whole entry, looked up): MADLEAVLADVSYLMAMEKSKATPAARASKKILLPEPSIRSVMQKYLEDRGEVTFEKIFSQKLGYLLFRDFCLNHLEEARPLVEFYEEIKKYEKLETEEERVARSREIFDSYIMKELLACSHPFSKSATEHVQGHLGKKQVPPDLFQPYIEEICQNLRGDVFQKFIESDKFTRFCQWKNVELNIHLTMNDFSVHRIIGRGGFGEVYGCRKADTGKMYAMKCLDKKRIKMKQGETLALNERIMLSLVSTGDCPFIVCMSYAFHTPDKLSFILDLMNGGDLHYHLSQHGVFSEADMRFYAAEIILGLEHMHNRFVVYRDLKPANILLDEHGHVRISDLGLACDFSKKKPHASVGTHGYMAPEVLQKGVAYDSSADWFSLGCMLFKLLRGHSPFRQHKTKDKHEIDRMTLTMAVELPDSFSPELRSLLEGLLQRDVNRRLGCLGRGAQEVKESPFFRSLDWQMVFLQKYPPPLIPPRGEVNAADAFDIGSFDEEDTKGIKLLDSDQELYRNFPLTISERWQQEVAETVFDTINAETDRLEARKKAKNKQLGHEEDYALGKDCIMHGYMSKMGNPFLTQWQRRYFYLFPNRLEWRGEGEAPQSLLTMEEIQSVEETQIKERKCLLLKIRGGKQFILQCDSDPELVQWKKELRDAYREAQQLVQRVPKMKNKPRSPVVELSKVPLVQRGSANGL
The target of assay [10] is Beta-2 adrenergic receptor (Homo sapiens) (UniProt P07550). Nature of the assay: agonist-induced loss of surface beta2AR – cell-based, FAP fluorogen, flow cytometry, validation set, pilot screen (AID 504459;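 active = percent response above 42, roughly 3 SD of non-fluorescent test compounds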;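 note: agonist-driven loss of surface beta2AR via internalization measured by FAP dye flow cytometry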). The conditions noted are these: Am2.2-beta2AR cells, at 10 µM, stronger effect = higher value.
Chain of Beta-2 adrenergic receptor (Homo sapiens) (P07550 whole entry, looked up): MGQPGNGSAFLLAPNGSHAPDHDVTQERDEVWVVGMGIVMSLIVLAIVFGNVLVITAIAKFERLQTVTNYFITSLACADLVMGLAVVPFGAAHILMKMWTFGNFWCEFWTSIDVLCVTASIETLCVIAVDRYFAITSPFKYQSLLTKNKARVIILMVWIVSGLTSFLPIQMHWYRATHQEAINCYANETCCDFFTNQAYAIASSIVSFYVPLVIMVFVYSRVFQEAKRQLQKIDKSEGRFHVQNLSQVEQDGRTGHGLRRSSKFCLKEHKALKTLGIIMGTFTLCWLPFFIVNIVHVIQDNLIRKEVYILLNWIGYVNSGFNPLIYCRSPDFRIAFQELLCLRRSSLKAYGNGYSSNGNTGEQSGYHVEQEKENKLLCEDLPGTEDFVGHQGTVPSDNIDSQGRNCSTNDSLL
In assay [11] the target is AP-2 complex subunit beta (Homo sapiens) (UniProt P63010). Nature of the assay: beta-arrestin/AP2 interaction blockers – biochemical, validation set, GST-AP2 beads, flow cytometry, pilot screen (AID 504541;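 active = inhibition above 54%, about 3 SD of non-fluorescent compounds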;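 note: AP2 carries R879A mutation and is captured from E. coli lysate; bead-bound FITC arrestin peptide fluorescence measuring arrestin peptide binding to AP2; 0% = DMSO wells and 100% = excess unlabeled arrestin peptide control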). The conditions noted are these: FITC arrestin peptide, at 10 µM, stronger effect = higher value, AP2 beta2 appendage fragment, R879A mutant.
Chain of AP-2 complex subunit beta (Homo sapiens) (P63010 whole entry, looked up, the tested form may be a part, one chain of several): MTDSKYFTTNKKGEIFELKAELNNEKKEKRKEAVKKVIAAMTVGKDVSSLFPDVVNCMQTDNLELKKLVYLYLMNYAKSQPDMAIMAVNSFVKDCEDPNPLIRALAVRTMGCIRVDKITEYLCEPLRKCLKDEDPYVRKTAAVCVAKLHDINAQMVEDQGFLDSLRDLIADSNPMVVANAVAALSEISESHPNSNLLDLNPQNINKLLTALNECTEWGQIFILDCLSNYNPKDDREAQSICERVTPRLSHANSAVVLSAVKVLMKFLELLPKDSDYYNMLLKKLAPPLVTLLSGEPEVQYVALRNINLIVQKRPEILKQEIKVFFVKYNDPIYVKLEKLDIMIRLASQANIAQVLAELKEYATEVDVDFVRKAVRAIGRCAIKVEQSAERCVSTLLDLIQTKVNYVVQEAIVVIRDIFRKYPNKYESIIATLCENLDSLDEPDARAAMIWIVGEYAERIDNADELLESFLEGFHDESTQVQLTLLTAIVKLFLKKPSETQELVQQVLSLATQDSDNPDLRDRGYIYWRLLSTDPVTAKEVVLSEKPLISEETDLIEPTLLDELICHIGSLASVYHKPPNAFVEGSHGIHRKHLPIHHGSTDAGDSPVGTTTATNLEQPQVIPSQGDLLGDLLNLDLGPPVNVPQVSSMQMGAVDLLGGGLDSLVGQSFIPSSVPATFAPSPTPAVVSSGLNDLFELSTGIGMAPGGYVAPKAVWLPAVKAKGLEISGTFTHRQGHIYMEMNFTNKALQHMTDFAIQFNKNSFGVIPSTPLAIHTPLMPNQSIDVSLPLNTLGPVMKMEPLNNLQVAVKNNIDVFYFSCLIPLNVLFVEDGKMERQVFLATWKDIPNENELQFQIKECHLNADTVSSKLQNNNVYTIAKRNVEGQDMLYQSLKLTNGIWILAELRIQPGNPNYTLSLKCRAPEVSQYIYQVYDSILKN
Assay [12] can be described thus: cytosolic pH regulators acting via V-ATPase – S. cerevisiae, pHLuorin, HTS validation (AID 504600).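 Note: plate controls were DMSO for no effect and reference compound for full effect.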 The following applies: V-ATPase proton transport, at 10 µM, stronger effect = higher value.
Assay [13] concerns anti-desmoglein-3 scFv antibody binding to human DSG3. Nature of the assay: blockers of pathogenic pemphigus antibody–desmoglein-3 binding – biochemical, validation compound set, bead-based, flow cytometry, pilot screen (AID 588368;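 active = binding below the plate cutoff, the plate median minus 3 SD, with a reading above zero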;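 note: signal is the median channel fluorescence of bead-bound GFP antibody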). The conditions noted are these: Protein G beads, DSG3-Fc, scFv-GFP binding, at 10 µM, stronger effect = lower value.
Assay [14] in a line: Nile Red efflux blockade in pump-expressing yeast – validation compound set, multiplex, phenotypic, pilot screen (AID 588506;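 active = efflux inhibition above 0.42, the validation set average plus 4 SD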;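 note: Nile Red retained in cells so higher fluorescence means more efflux inhibition; 0 = negative control wells and 1 = enniatin B 25 µM full block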). The following applies: S. cerevisiae pump-expressing triplex, Nile Red efflux flow cytometry; at 10 µM; stronger effect = higher value; the pumps come from Candida albicans.
Assay [15] addresses ATP-binding cassette sub-family B member 6 (Homo sapiens) (UniProt Q9NP58). Nature of the assay: blockers of ABCB6-driven porphyrin uptake – K562-ABCB6 cells, flow cytometry, validation set, pilot screen (AID 588550;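 active = inhibition above the screen-wide mean plus 3 SD, about 51%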;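 note: 0% = DMSO wells and 100% = benzethonium chloride 70 µM positive control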). The following applies: K562-ABCB6 porphyrin accumulation, 1 h, at 10 µM, stronger effect = higher value.
Assay [16] in a line: AML differentiation inducers, ER-HoxA9 marrow cells – cell-based, GFP/MAC1 double positive, flow cytometry, validation set, primary screen (AID 588685;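 active = differentiation response of at least 50%, scaled between solvent and reference control, from cells with both markers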;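 note: compound exposure lasts four days before antibody staining and flow analysis; 0% = DMSO wells and 100% = 5 µM fulvestrant positive control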). The following applies: stronger effect = higher value, normalized: vehicle 0, fulvestrant 100.

Results filed as inconclusive are left out. Calls of active or inactive are those of the source. Cut-off read from the data, not from the text of the source, unless noted: active = response above about 15%; inactive = the rest.

Here are results for five molecules from PubChem BioAssay.

What is called inhibition is the change of the read-out against control, counted positive when it falls.

Chain of ATP-binding cassette sub-family B member 6 (Homo sapiens) (Q9NP58 whole entry, looked up): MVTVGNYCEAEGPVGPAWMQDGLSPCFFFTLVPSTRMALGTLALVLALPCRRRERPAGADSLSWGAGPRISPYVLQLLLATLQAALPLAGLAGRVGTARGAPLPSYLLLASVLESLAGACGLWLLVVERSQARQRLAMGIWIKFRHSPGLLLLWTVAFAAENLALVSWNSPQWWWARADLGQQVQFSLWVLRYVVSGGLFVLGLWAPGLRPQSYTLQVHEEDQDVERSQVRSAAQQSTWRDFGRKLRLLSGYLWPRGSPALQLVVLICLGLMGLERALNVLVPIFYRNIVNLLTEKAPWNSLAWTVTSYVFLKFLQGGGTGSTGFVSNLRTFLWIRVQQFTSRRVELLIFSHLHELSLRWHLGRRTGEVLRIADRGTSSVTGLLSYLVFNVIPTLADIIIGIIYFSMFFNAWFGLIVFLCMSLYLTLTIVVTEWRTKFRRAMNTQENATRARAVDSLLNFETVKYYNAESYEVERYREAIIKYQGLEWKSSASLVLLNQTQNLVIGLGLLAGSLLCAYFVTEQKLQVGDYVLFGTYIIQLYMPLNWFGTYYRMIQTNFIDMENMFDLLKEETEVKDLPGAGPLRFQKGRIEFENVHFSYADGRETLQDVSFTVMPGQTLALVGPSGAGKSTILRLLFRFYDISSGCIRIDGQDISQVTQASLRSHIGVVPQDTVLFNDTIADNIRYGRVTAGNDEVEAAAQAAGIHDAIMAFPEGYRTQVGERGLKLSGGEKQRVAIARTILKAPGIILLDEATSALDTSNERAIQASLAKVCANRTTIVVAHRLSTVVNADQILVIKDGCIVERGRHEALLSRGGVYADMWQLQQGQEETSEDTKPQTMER
Chain of Integrin beta-1 (Homo sapiens) + Integrin alpha-4 (Homo sapiens) (P05556 whole entry, looked up): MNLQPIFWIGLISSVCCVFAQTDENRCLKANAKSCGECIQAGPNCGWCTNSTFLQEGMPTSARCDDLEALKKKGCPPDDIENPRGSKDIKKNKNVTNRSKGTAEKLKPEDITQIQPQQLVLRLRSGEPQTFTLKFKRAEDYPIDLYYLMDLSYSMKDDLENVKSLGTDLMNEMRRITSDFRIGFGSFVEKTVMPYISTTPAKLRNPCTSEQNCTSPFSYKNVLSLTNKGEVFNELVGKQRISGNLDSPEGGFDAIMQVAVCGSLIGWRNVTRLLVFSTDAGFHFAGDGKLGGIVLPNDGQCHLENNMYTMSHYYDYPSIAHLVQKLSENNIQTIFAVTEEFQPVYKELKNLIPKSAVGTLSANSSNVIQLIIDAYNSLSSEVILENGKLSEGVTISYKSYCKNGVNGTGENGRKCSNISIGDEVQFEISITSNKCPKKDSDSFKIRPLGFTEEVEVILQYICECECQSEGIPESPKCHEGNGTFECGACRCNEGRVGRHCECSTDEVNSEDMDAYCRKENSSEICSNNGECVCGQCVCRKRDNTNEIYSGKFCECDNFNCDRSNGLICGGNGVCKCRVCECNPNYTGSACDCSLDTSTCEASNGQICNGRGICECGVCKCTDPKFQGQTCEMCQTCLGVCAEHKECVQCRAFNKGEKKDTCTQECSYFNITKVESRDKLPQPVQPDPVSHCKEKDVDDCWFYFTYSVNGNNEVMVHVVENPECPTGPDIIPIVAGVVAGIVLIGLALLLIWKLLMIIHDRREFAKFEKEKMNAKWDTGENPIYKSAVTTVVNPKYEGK
Chain of Integrin beta-1 (Homo sapiens) + Integrin alpha-4 (Homo sapiens) (P13612 whole entry, looked up): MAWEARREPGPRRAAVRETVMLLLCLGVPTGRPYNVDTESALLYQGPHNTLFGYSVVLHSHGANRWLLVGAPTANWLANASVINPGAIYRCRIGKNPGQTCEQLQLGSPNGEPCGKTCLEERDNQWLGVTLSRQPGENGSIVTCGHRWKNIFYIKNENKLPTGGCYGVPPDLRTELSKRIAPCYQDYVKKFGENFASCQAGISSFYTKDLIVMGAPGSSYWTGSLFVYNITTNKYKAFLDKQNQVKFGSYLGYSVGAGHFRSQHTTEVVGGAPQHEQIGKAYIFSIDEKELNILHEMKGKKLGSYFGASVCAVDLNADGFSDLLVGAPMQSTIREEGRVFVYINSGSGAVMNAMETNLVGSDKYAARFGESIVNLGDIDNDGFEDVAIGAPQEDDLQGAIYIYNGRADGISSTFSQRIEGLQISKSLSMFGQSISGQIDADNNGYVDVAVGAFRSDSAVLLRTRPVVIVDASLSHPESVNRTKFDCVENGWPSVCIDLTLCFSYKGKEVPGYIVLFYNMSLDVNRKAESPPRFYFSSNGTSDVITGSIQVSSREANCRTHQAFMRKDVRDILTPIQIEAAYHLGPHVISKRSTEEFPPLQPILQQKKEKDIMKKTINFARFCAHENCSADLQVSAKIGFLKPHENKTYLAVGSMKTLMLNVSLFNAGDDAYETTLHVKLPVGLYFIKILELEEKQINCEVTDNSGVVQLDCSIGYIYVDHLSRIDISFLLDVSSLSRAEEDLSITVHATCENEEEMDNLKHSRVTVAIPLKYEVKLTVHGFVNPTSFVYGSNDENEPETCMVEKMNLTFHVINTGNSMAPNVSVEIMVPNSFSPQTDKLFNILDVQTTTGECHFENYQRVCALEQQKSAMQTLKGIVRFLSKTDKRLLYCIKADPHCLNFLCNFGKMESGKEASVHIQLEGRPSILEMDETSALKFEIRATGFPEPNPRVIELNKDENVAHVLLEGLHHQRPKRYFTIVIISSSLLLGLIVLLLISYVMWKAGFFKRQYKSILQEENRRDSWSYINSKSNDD

For the molecule `CC1(C)CC(=O)C2=C(C1)c1c(ccc3ccccc13)NC2c1ccco1` (stereo not given), the percent of DMSO control GFP in assay [1] is 98.8% (inactive). Further, the GFP response vs DMSO in assay [2] is 105% (inactive); in assay [4], 123% (inactive). The percent response of DMSO control in assay [3] is 93.9% (inactive). The GFP response, % of DMSO in assay [5] was 99.5% (inactive). Besides, in assay [6], the double positive events worked out at 57%. The vesicle binding response in assay [6] was 182% (inactive). In addition, the inhibition in [7] was -8.62% (inactive); in [11], 13.8% (inactive); in assay [15], 3% (inactive). The superoxide response (% of plate) in assay [8] was 107% (inactive). In assay [9], the aptamer binding inhibition is 6% (inactive). In addition, the response in assay [10] is 14.4% (inactive); in [12] it was 1.12% (inactive). Moreover, the binding (% of control) in assay [13] is 104% (inactive). Also, in [14], the efflux inhibition (fraction of control) was -0.06 (inactive). Further, the differentiation response in [16] is 28% (inactive).
Regarding `Cc1onc(-c2c(Cl)cccc2Cl)c1C(=O)NC1C(=O)N2C1SC(C)(C)C2C(=O)O` (stereo not given), the percent of DMSO control GFP in [1] was 99.7% (inactive). Also, the figures for the GFP response vs DMSO in assay [2] and in assay [4] were 103% (inactive) and 117% (inactive), respectively. For the same molecule, the percent response of DMSO control in [3] is 100% (inactive). Besides, in assay [5], the GFP response, % of DMSO is 113% (inactive). In addition, the double positive events in assay [6] came to 59.6%. The vesicle binding response in [6] was 207% (inactive). The values for the inhibition in assay [7], in assay [11] and in assay [15] were -6.23% (inactive), 5.02% (inactive) and 3% (inactive), respectively. Moreover, in assay [8], the superoxide response (% of plate) is 83.9% (inactive). In assay [9], the aptamer binding inhibition was 0% (inactive). Besides, the results for the response in assay [10] and in [12] were -26.4% (inactive) and -4.49% (inactive), respectively. Moreover, in assay [13], the binding (% of control) is 103% (inactive). Also, in assay [14], the efflux inhibition (fraction of control) is 0 (inactive). The differentiation response in [16] is -12.9% (inactive).
As for `CCOc1ccc2nc(N/C(N)=N/S(C)(=O)=O)nc(C)c2c1`, the percent of DMSO control GFP in assay [1] is 90.6% (inactive). The GFP response vs DMSO was 132% (inactive) in assay [2] and 84.7% (inactive) in [4]. Also, the percent response of DMSO control in [3] is 107% (inactive). The GFP response, % of DMSO in assay [5] is 93.8% (inactive). This molecule also returned a double positive events in [6] of 67.9%. The vesicle binding response in [6] is 174% (inactive). Moreover, the inhibition is -3.24% (inactive) in assay [7], 35.3% (inactive) in [11] and 0% (inactive) in assay [15]. The superoxide response (% of plate) in [8] is 98.7% (inactive). In addition, the aptamer binding inhibition in assay [9] was 3% (inactive). Besides, the results for the response in assay [10] and in assay [12] were -5.51% (inactive) and -5.13% (inactive), respectively. The binding (% of control) in [13] is 95% (inactive). In addition, the efflux inhibition (fraction of control) in [14] is 0.05 (inactive). In addition, in [16], the differentiation response was 3.28% (inactive).
Regarding `CN1[C@@H]2CC[C@H]1CC(OC(=O)C(CO)c1ccccc1)C2` (stereo not given in full), in [1], the percent of DMSO control GFP is 99.6% (inactive). Also, the figures for the GFP response vs DMSO in [2] and in assay [4] were 97.7% (inactive) and 86.1% (inactive), respectively. For the same molecule, in [3], the percent response of DMSO control was 103% (inactive). Also, the GFP response, % of DMSO in assay [5] is 98% (inactive). The double positive events in [6] worked out at 61.1%. In addition, the vesicle binding response in [6] was 163% (inactive). For the same molecule, the inhibition is 8.29% (inactive) in [7], -4.27% (inactive) in assay [11] and 7% (inactive) in assay [15]. Further, the superoxide response (% of plate) in [8] was 113% (inactive). Also, the aptamer binding inhibition in assay [9] is 25% (inactive). Besides, the response in assay [10] was -0.25% (inactive); in assay [12] it was 3.64% (inactive). For the same molecule, the binding (% of control) in assay [13] is 101% (inactive). Besides, the efflux inhibition (fraction of control) in assay [14] is -0.205 (inactive). The differentiation response in [16] is -13.3% (inactive).
Consider `COc1ccc(OCc2cccc(C(=O)NN)c2)cc1`, for which the percent of DMSO control GFP in assay [1] was 94.8% (inactive). Besides, the GFP response vs DMSO is 97.4% (inactive) in [2] and 98.2% (inactive) in assay [4]. Further, the percent response of DMSO control in assay [3] is 105% (inactive). Moreover, in assay [5], the GFP response, % of DMSO was 86.3% (inactive). In addition, the double positive events in [6] was found to be 59.7%. Also, in assay [6], the vesicle binding response was 167% (inactive). The values for the inhibition in assay [7], in assay [11] and in assay [15] were -8.62% (inactive), -3.59% (inactive) and 3% (inactive), respectively. For the same molecule, the superoxide response (% of plate) in assay [8] is 98.7% (inactive). Moreover, in assay [9], the aptamer binding inhibition is 8% (inactive). The response was 11.1% (inactive) in [10] and -1.43% (inactive) in assay [12]. For the same molecule, the binding (% of control) in [13] is 103% (inactive). Also, in assay [14], the efflux inhibition (fraction of control) is -0.28 (inactive). Moreover, the differentiation response in assay [16] is -13.6% (inactive).
